# Source: PubChem BioAssay (NCI)
# Compounds without any hit were thinned out: in the full panel of roughly 83,000, 20% have a hit.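 48-hour exposure, single concentration, 96-well plates; percent growth endpoint where 0 means no net growth. Active: below 10.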 Unmarked numbers belong to inactive results. Activity calls are given as the source filed them.
# Tested on: HS 578T breast
# Experiment: NCI-60 one-dose screen, 48 h (100 = growth as untreated, 0 = no growth, -100 = all killed)
# Conditions: 10 µM unless noted
# Experimental: Growth inhibition of the HS 578T human tumor cell line is measured as a screen for anti-cancer activity. Cells are grown in 96 well plates and exposed to the test compound for 48 hours. Compounds are tested at a single concentration, which is 10^-5 M for most compounds. The reported endpoint is percent growth (GI% or GIPRCNT), where numbers from 0 - 100% represent growth inhibition, and numbers from -100% - 0 represent cell death. For example, a value of 40 represents 60% growth inhibition. A value of 0 means no net growth occurred over the course of the experiment. A value of -40 indicates 40% of cells at the beginning of the experiment died by the end of the experiment. A value of -100 means all cells are dead at the end of the experiment.
# NCI-60 Human Tumor Cell Lines Screen was performed using the standard one-dose NCI protocol, which is described in more detail at https://dtp.cancer.gov/discovery_development/nci-60/default.htm.
# Compounds with GIPRCNT values below 10 were considered active. Activity score was based on GIPRCNT using the following formula: […]
# Score is 0 for GIPRCNT values of 100 or above, 50 for GIPRCNT values of 0, and 100 for GIPRCNT values of -100.
row,SMILES,growth
1,COc1nc(OC)nc(-c2cc(-c3cc(OC)c(OC)c(OC)c3)no2)n1,95.2%
2,COc1cccc(NC(=O)NCCNc2nccc(-c3c(-c4ccc(F)cc4)nc4sccn34)n2)c1,110%
3,O=C1c2ccccc2CCc2ccccc21,105%
4,CC(=O)Nc1nc(C)c(C(=O)N/N=C/N2CCCCC2)s1,107%
5,CC(C)(C)C(=O)CCCCCCCC/C=C/CCCC(O)c1ccco1 (stereo not given),106%
6,C[n+]1c2ccccc2c(Nc2ccc(NS(=O)(=O)CCCCN=C(N)N)cc2)c2ccc(N)cc21,34.5%
7,COc1cc(CNC(=O)CCCC/C=C/C(C)C)ccc1OCc1nnc(Nc2ccccc2F)o1,83.7%
8,Cc1ccc(C(=O)Nc2ccc(CN3CCN(C)CC3)c(C(F)(F)F)c2)cc1C#Cc1cnc(N)c2ccc(C#N)cc12,47.4%
9,CCCCCCCCCCCC(=O)OC(C)C(=O)Nc1ccccc1 (stereo not given),94.3%
10,CCC1(CC)C(OC)NC(Br)=C(C#N)C1(C#N)C(N)=O (stereo not given),96.5%
11,O=c1oc2ccc3ccccc3c2cc1-c1ccnc2[nH]c(=S)[nH]c(=O)c12,107%
12,CCCC(=O)Nc1ccccc1C(=O)O,102%
13,NNC(=S)N1N=C(c2cc3ccccc3o2)CC1c1c[nH]c2ccccc12 (stereo not given),63.8%
14,COc1cc(OC)c(/C=C/c2ccc3ccccc3[n+]2C)c(OC)c1,34.4%
15,O=C(O)c1occ(Cl)c1Cl,115%
16,Cc1nc(NC(=S)Nc2ccc(F)cc2)sc1C(=O)NNC(=S)Nc1ccc(F)cc1,72.4%
17,Cc1c(C(N)=O)sc2c1c(=O)n(Cc1ccccc1)c1nnc(S(C)(=O)=O)n21,87.5%
18,CC(O)CN(CCO)CCN(CCO)CC(C)O (stereo not given),108%
19,CC([C@H]1CCC2C3CCC4C[C@@H](N)CC[C@]4(C)C3CC[C@@]21C)N(C)C (stereo not given in full),79.1%
20,O=C(C(=O)N1CCOCC1)c1ccc(O[C@H]2O[C@H](CO)[C@@H](O)[C@H](O)[C@@H]2O)cc1,183%

row,SMILES,growth
1,COC(=O)C(C)[C@H]1CC[C@@H]2[C@]1(C)CC=C1[C@]23C=C[C@]2(C[C@@H](OC(C)=O)CC[C@]12C)C(C(=O)OC)C3C(=O)OC (stereo not given in full),102%
2,Cc1ccc(S(=O)(=O)N/N=C2\CC3CCC2C3)cc1 (stereo not given),115%
3,Nc1ncn([C@@H]2O[C@H](CO)[C@@H](O)C2(F)F)c(=O)n1,90.4%
4,COc1ccc(C(O)(c2ccccc2)C(C(=O)O)c2ccccc2)cc1 (stereo not given),114%
5,CCCNC(=O)Oc1ccc(/C(=C(/C)Cc2ccc(OC)cc2)c2ccc(OCCN3CCCCC3)cc2)cc1,71.7%
6,NC(N)=Nc1ccc(/C=C2\C=Cc3ccccc32)cc1,81.3%
7,O=C(N/N=C/c1ccccc1Cl)c1cccc2ccccc12,95.6%
8,CC(=O)N1CCN(CCNC(=O)n2cc(-c3ccncc3)c(-c3ccc(O)c(Cl)c3)n2)CC1,139%
9,Cc1c([C@H](C(Cl)Cl)[C@H](O)[C@H]2C[C@H](C)C(=O)O2)ccc2c1C(=O)[C@H]1[C@H]2C[C@@H](Br)[C@@]23O[C@@H](CO[C@H]2O)CC13C (stereo not given in full),-23.2% (active)
10,CCCCn1c(Cc2ccc(OC)cc2)nc2cc(OC)c(OC)cc2c1=O,94.5%
11,COc1ccc(C(=O)NCCNc2nccc(-c3c(-c4ccc(F)cc4)nc4sccn34)n2)cc1,28.7%
12,COC(=O)c1ccc2[nH]c(O)c(C(=Nc3ccc(N(C)C(=O)CN4CCN(C)CC4)cc3)c3ccc(OC)cc3)c2c1,11.9%
13,COC(=O)CC(=O)C(=O)OC,105%
14,CSC1=Nc2c(c(C)c(-c3ccccc3)n2CCCCl)C2=NC(=O)CN12,84.6%
15,O=C(/C=C/c1ccc(Br)cc1)c1ccccc1,100%
16,Cc1ccc(S(=O)(=O)NC(CCC(=O)Nc2ccccc2)C(=O)Nc2ccccc2)cc1 (stereo not given),2.98% (active)
17,CC(=O)Nc1nc(C)c(C(=O)N/N=C/N2CCOCC2)s1,97.6%
18,O=c1c2c(c3ccccc3n1-c1ccccc1)NC(=S)NC2c1ccccc1 (stereo not given),105%
19,Cc1ccc(CC(=O)O)c(C)c1,101%
20,O=S(=O)(O)c1ccc2c(c1)Sc1cc(S(=O)(=O)O)ccc1O2,110%
